Hit rate of the full screen: of about 310,000 compounds, about 11,000 (3.5%) were called active. About 8% were inconclusive and are not listed. The list comes from a sample in which actives are over-represented; it also holds similar structures and randomly drawn compounds. A call without a number means that no potency is given here. Values without a mark were called inactive. Calls come from the whole dose curve; as a rule, active = well fitted inhibition curve with a large enough effect; inconclusive = small, poorly fitted or top-dose-only effect, or effect the other way; inactive = flat fitted curve, though single readings scatter.
Potency is the fitted concentration of half-maximal effect.

The nature of this assay: VP16 counterscreen qHTS for inhibitors of ROR gamma transcriptional activity.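 Note: Gal4-VP16 expression switched on by copper sulfate through the metallothionein promoter; nearly all actives have a fitted effect of over 50% in size.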 As to conditions: Drosophila S2 Gal4-VP16 UAS-luciferase, luminescence, 20 h; series mostly up to 53.6 µM. In general terms: The purpose of a counterscreen is to sort out artefacts and off-target activity.
On to `Cc1oc(-c2ccccc2F)nc1CS(=O)CC(=O)NCCN1CCCCC1C` (configuration not stated), for which the Potency result was “inactive”. Regarding `Cc1cc(Nc2ccc(Cl)cc2)nc(N2CCOCC2)n1`, the Potency entry is “inactive”. Still for that read-out and setting: then `O=C(CO/N=C/c1ccccc1O)NNC(=O)c1ccccc1Cl`, with 14.1 µM (active). On to `COCCNC(=O)c1ccc2c(c1)ncn2-c1ccc(C)c(Cl)c1`, for which the Potency entry is “inactive”. In the case of `COc1cc(NC(=O)C2=CC(c3ccc(C)cc3)=NS(=O)(=O)N2C)cc(OC)c1OC`, the Potency entry was “inactive”. As to `O=C(CSc1ncn[nH]1)Nc1nsc(-c2ccccc2)n1`, the Potency entry is “inactive”. On the same count and under the same terms, then `CCN1/C(=C/C(=S)Nc2ccccc2)Sc2ccccc21`, with 12.6 µM (active); and `Cc1ccc(-c2csc(NC3OC(=O)c4ccccc43)n2)cc1` (configuration not stated), with “inactive”. Turning to `O=C(Cc1c[nH]c2ccccc12)N/N=C/c1cccc(F)c1`, the Potency entry is “inactive”.

Take `CCOc1ccc(CN(C)C(=O)c2ccc(=O)[nH]c2)cc1`: the Potency result is “inactive”.

As for `CCc1nnc(NC(=O)c2ccc(S(=O)(=O)NC3CCCCC3)cc2)s1`, the activity, negative = inhibition is 0.424% [at 0.365 µM].

In the case of `Cc1ccn(CCC(=O)N2c3ccccc3CC2C)n1` (configuration not stated), the Potency result was “inactive”. Still for that read-out and setting: then `C/C(=N\NC(=S)NCc1ccccc1)c1ccc(Cl)cc1`, with 0.794 µM (active). For `COc1ccc(CCn2c(-c3ccco3)nc3nc4ccccc4nc32)cc1OC`, the Potency entry is “inactive”. On the same count and under the same terms, then `COc1ccc(NC(=O)c2cn(-c3ccccc3)nc2SC)cc1`, with “inactive”. On the same count and under the same terms, then `COc1ccc(Oc2c(Cl)cnn(-c3ccccc3)c2=O)cc1`, with “inactive”. Still for that read-out and setting: then `O=C(/C=C/c1ccc2c(c1)OCCO2)c1ccc(O)cc1`, with 4.47 µM (active); and `COc1ccc(NC(=O)C2CCC(CNC(=O)[C@@H]3Cc4ccccc4CN3)CC2)cc1` (some centres not stated), with “inactive”.

As for `COc1ccc2oc(C(=O)NCC(Cc3ccccc3)N(C)C)c(C)c2c1` (configuration not stated), the Potency result was “inactive”. Same read-out and setting: then `CCC(C(=O)NC1CCCCC1)N(C(=O)c1snc(C(N)=O)c1N)c1ccc(OC)cc1OC` (configuration not stated), with “inactive”; and `Cn1c2ccccc2c(=O)c2c(=O)n(Cc3ccco3)c(COc3ccccc3)nc21`, with 17.8 µM (active). As for `CCOCC(=O)Nc1sc2c(c1C(=O)OCC)CCCC2`, the Potency entry is “inactive”.

Take `CC1CC(C)(C)NC(=S)N1CCC(=O)N1CCN(Cc2ccccc2)CC1` (configuration not stated): the Potency result was “inactive”. Still for that read-out and setting: then `CN(Cc1ccccc1)C(=O)C(=O)c1cn(CC(=O)N2CCCC2)c2ccccc12`, with “inactive”; and `CCOC(=O)c1ccc(NC2Nc3cc(C)nn3S2)cc1` (configuration not stated), with “inactive”; and `O=C(NCCCN1CCCC1=O)C(=O)NCC1OCCN1S(=O)(=O)c1ccc(Br)cc1` (configuration not stated), with “inactive”. The same measure, in the same setting: then `O=c1cc(-c2ccc(O)cc2)oc2c(-c3cc(-c4cc(=O)c5c(O)cc(O)cc5o4)ccc3O)c(O)ccc12`, with “inactive”; and `O=C1CSC(=S)N1/N=C/c1ccc(O)c([N+](=O)[O-])c1`, with “inactive”; and `Cc1ccnc(NS(=O)(=O)c2ccc(NC(=O)c3ccc(S(=O)(=O)N4CCOCC4)cc3)cc2)n1`, with “inactive”. Same read-out and setting: then `CCN1CCN(C2CCCCC2NS(=O)(=O)c2ccc(Cl)cc2)CC1` (configuration not stated), with “inactive”; and `N#C/C(C(=O)N1CCOCC1)=C1/SC(Cc2ccc(F)cc2)C(=O)N1c1ccccc1` (configuration not stated), with “inactive”. On to `CCOc1ccccc1OCCCNCc1ccccc1`, for which the Potency entry is “inactive”. The same measure, in the same setting: then `COc1ccc(-c2cn3cccnc3n2)cc1`, with “inactive”. Same read-out and setting: then `CCOC(=O)C1=C(c2ccc(OC)cc2)C(=O)c2ccccc2C1=O`, with 4.47 µM (active). On to `COc1cc2[nH]c(=S)n(CCN3CCCCC3C)c(=O)c2cc1OC` (configuration not stated), for which the Potency result was “inactive”. As for `CCN(CC)CCn1cnc2c1c(=O)[nH]c(=O)n2Cc1ccccc1`, the Potency result was “inactive”. On the same count and under the same terms, then `CC(C)(C)OC(=O)N/N=C/c1cn(-c2ccccc2)nc1-c1cccnc1`, with “inactive”; and `O=C(NCCCc1ccccc1)C(=O)c1c[nH]c2ccccc12`, with “inactive”; and `CC(C)c1ccc(NC(=S)NC2CC3C=CC2C3)cc1` (configuration not stated), with 11.2 µM (active). Regarding `Oc1cccc(/C=N/Nc2ccc(Cl)nn2)c1O`, the Potency was 2.82 µM (active). Still for that read-out and setting: then `O=S(=O)(Nc1cccc(-n2cnnn2)c1)c1cnc(Cl)c(Cl)c1`, with “inactive”; and `Fc1ccccc1CNC(=S)Nc1ccc(Cl)cc1`, with 7.08 µM (active).

As for `Cc1ccccc1N1CCN(C2CCCN(C(=O)c3cn4c(C)cccc4n3)C2)CC1` (configuration not stated), the Potency entry was “inactive”. On the same count and under the same terms, then `CC(=O)Nc1cccc(C(=O)OCN2C(=O)c3ccccc3C2=O)c1`, with “inactive”. As to `Cc1cc(C)nc(-n2nc(C)cc2NC(=O)c2ccc(F)cc2F)n1`, the Potency is 3.16 µM (active). Turning to `CCCCOc1ccc(C(C)(O)CCN2CCOCC2)cc1` (configuration not stated), the Potency entry was “inactive”. On the same count and under the same terms, then `COc1cccc(NC(=O)CC2C(=O)NCCN2C(=S)Nc2ccc(F)cc2)c1` (configuration not stated), with “inactive”; and `O=C(NCCCN1CCOCC1)c1cc(-c2ccccc2F)no1`, with “inactive”; and `CC1CCN(C(=S)NC(=O)c2ccccc2Br)CC1`, with 3.55 µM (active). Still for that read-out and setting: then `Cc1ccc(NS(=O)(=O)c2ccc(C(C)(C)C)cc2)cn1`, with “inactive”; and `CC(C)Oc1ccc(Cc2n[nH]c(=S)n2Cc2ccccc2)cc1Cl`, with “inactive”. The same measure, in the same setting: then `Cc1ccc(/C=N/NC(=O)CSc2ccccn2)o1`, with “inactive”; and `Cc1ccc(S(=O)(=O)Oc2ccc(/C=N/NC(=O)c3ccncc3)cc2)cc1`, with “inactive”. Regarding `Fc1ccc(/C=N/n2c(COc3ccccc3)n[nH]c2=S)cc1`, the Potency result was “inactive”.

As for `Cc1ccc(-c2cc(C(=O)N/N=C/C=C/c3ccccc3)n[nH]2)o1`, the Potency was 20 µM (active).

Regarding `COc1ccc(NS(=O)(=O)c2cc(C(=O)Nc3ccccc3C(=O)O)ccc2C)cc1`, the Potency result is “inactive”. With `Cc1nnc(N/N=C/c2cccs2)[nH]c1=O`, the Potency result was “inactive”. On the same count and under the same terms, then `CCOC(=O)c1sc(NC(=O)c2cc(S(=O)(=O)N3CCOCC3)ccc2C)nc1C`, with “inactive”; and `O=C(NCCNc1ccccc1[N+](=O)[O-])c1ccccc1F`, with “inactive”. Same read-out and setting: then `COc1ccc(Cc2nc(-c3ccccn3)no2)cc1OC`, with “inactive”; and `O=C(Nc1nnc(C2COc3ccccc3O2)o1)c1ccc(F)cc1` (configuration not stated), with 0.562 µM (active); and `Oc1ccc(Br)cc1/C=N/Nc1ccccn1`, with 10 µM (active). Take `Cc1ccc(S(=O)(=O)c2nc(-c3cccs3)oc2NCc2cccnc2)cc1`: the Potency result is “inactive”. The same measure, in the same setting: then `c1ccc2cc3c(NCCN4CCOCC4)ccnc3cc2c1`, with 12.6 µM (active); and `COCCN1C(=O)C(=O)/C(=C(/O)c2ccc(S(=O)(=O)N3CCOCC3)cc2)C1c1ccc(OC)c(OC)c1` (configuration not stated), with “inactive”.

For the molecule `O=C(CCc1nnc(Cc2ccc3c(c2)OCO3)o1)NCCc1ccccc1Cl`, the Potency result is “inactive”. Turning to `CCOC(=O)C1=C(NC(=S)NC(=O)c2ccccc2)c2ccccc2CC1(C)C`, the Potency was 11.2 µM (active).
